This is a sample that favours compounds with a hit; in the whole collection about 1.2% have one here.
RGS8-Gao: RGS8-Galphao binding modulators, primary screen, biochemical, multiplexed bead flow cytometry; Guanine nucleotide-binding protein G(o) subunit alpha (Homo sapiens), P09471; actives lie on both sides; response (percent of control binding), % at 10 µM; hit rate 0.34% among 220,000; in the data active means response below about 60% or above about 140%; inactive means in between;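 further: Galphao activated as the GDP aluminium fluoride complex binding bead-coupled RGS8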
Target sequence (P09471 whole entry, looked up): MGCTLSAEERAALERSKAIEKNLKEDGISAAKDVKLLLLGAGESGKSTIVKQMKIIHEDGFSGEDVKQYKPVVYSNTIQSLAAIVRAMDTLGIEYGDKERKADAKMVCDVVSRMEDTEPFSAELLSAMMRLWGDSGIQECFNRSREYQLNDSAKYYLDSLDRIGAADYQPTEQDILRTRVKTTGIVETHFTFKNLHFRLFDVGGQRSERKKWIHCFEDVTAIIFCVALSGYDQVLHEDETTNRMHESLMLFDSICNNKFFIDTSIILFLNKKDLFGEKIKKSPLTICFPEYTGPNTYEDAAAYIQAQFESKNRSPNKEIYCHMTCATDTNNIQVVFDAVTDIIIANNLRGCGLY
GSH fluor: compound fluorescence on glutathione beads, profiling panel, artefact control, biophysical, 488/530 nm, flow cytometry; GSH beads flow cytometry, compound fluorescence 488/530 nm; hits give high values; fluorescence (KMESF) at 10 µM; hit rate 0.25% among 190,000; AID 1776, 2009; in the data active means fluorescence above about 89;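 further: glutathione beads carrying GST-tagged Bcl family fusion proteins plus one bare bead set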
Avidin fluor: green autofluorescence of compounds with avidin beads – biophysical, 488/530 nm, flow cytometry, artefact control, profiling panel; hit rate 0.38% among 220,000; AID 1775, 2009; fluorescence (KMESF) at 10 µM; compound fluorescence 488/530 nm; hits give high values; in the data active means fluorescence above about 47
RGS16-Gao HTS: modulators of RGS16 binding to Galphao, primary screen, biochemical, human proteins, multiplexed bead flow cytometry; binding response (% of control), % at 10 µM; hit rate 0.38% among 220,000; AID 1441, 2008; Regulator of G-protein signaling 16 (Homo sapiens) + Guanine nucleotide-binding protein …; bead-based flow cytometry RGS16-Galphao binding, fluorescence; actives lie on both sides;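 further: Galphao activated by GDP with aluminum fluoride before binding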
Target sequence (O15492 whole entry, looked up): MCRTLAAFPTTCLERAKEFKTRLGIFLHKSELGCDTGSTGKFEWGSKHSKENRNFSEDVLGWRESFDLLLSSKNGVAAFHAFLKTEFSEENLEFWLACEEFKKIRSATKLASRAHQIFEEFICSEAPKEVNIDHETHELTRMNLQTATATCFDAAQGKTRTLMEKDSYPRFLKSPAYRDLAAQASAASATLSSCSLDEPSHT
Target sequence (P09471 whole entry, looked up): as the sequence (P09471 whole entry, looked up) above
RGS4-Gao reg: modulators of RGS4 binding to Galphao, primary screen, biochemical, multiplexed bead flow cytometry. Guanine nucleotide-binding protein G(o) subunit alpha (Homo sapiens), P09471. actives lie on both sides. binding response (% of control), % at 10 µM. hit rate 0.33% among 220,000. AID 1415, 2008; in the data active means binding response below about 49% or above about 150%; inactive means in between;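 further: fluorescent Galphao activated with aluminum fluoride binding bead-coupled RGS4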
RGS7-Gao: RGS7-Galphao binding modulators, primary screen, biochemical, multiplexed bead flow cytometry. actives lie on both sides. binding response (% of control), % at 10 µM. hit rate 0.35% among 220,000. AID 1439, 2008; in the data active means binding response below about 49% or above about 150%; inconclusive means no clear call, values can overlap the other calls; inactive means in between;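 further: fluorescent Galphao held in activated GDP-AlF4 state binding bead-coupled RGS7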
RGS4-Gao HTS: modulators of RGS–Galpha-o binding, primary screen, biochemical, multiplexed beads, flow cytometry, RGS4/7/8/16/19; shares compounds with RGS16-Gao HTS; multiplexed bead flow cytometry; RGS4–Galpha-o binding response, % at 10 µM; hit rate 99% among 1,600;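 further: fluorescently labeled Galpha-o bound to GDP with aluminium fluoride binding biotinylated RGS beads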
Biotin-avidin: disruption of biotin probe capture by avidin, counter-screen for RGS protein interaction modulators, biochemical, flow cytometry, bead-based; shares compounds with RGS16-Gao HTS; streptavidin beads, fluorescein-biotin binding; inhibition, % at 10 µM; 1,700 tested, under 10 active;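 active means inhibition above 50%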;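 further: median green fluorescence of gated singlet beads compared with DMSO control wells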
RGS8-Gao confirm: RGS8-Galphao binding modulators, confirmation, biochemical, multiplexed bead flow cytometry, single concentration; shares compounds with RGS16-Gao HTS; bead-based flow cytometry RGS8-Galphao binding, fluorescence; actives lie on both sides; binding response (% of control), % at 10 µM; hit rate 3% among 1,700; in the data active means binding response below about 72% or above about 130%; inactive means in between;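 further: Galphao activated as GDP AlF4 complex before binding bead RGS8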
RGS7-Gao confirm: RGS7-Galphao binding modulators, confirmation, biochemical, multiplexed bead flow cytometry, single concentration; shares compounds with RGS16-Gao HTS; bead-based flow cytometry RGS7-Galphao binding; actives lie on both sides; response (percent of control binding), % at 10 µM; hit rate 7.8% among 1,700; AID 1837, 2009; in the data active means response below about 75% or above about 130%; inactive means in between;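 further: fluorescent Galphao activated with GDP and aluminum fluoride binding bead-coupled RGS7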
RGS16-Gao single: modulators of RGS16-Galphao protein binding, confirmation, biochemical, single concentration, multiplexed bead flow cytometry; shares compounds with RGS16-Gao HTS; bead-based flow cytometry; actives lie on both sides; response (% of control binding), % at 10 µM; hit rate 4% among 1,700; AID 1838, 2009; in the data active means response below about 74% or above about 130%; inactive means in between;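 further: Galphao activated as the GDP aluminium fluoride complex binding bead-coupled RGS16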
RGS4-Gao single: modulators of RGS4-Galphao protein binding, confirmation, biochemical, single concentration, multiplexed bead flow cytometry | shares compounds with RGS16-Gao HTS | actives lie on both sides | binding response (% of control), % at 10 µM | hit rate 4% among 1,700; in the data active means binding response below about 74% or above about 130%; inactive means in between
RGS19-Gao single: regulators of RGS19-Galphao binding, confirmation, biochemical, single point, multiplexed bead flow cytometry. AID 1841, 2009. bead-based flow cytometry RGS19-Galphao binding; actives lie on both sides. hit rate 5% among 1,700. shares compounds with RGS16-Gao HTS. response (percent of control binding), % at 10 µM; in the data active means response below about 50% or above about 160%; inactive means in between
A number is an active result; [ ] = another dose, or the depositor's remark. Unless noted, how the calls were made is not given here.

COc1ccc(CN2CCN(Cc3ccon3)CC2CCO)c(C)c1C (stereo unspecified) was read as RGS8-Gao inactive, Avidin fluor inactive, RGS16-Gao HTS inactive, RGS4-Gao reg inactive and RGS7-Gao inconclusive.
COC(=O)c1sc(-c2cccs2)cc1N was read as RGS8-Gao inactive, Avidin fluor 50, RGS16-Gao HTS inactive, RGS4-Gao reg 173[activator], RGS7-Gao inconclusive, Biotin-avidin inactive, RGS8-Gao confirm inactive, RGS7-Gao confirm inactive, RGS16-Gao single inactive, RGS4-Gao single inactive and RGS19-Gao single inactive.
CC(=O)CC(=O)Nc1ncccn1 was read as RGS8-Gao inactive, GSH fluor inactive, Avidin fluor inactive, RGS16-Gao HTS inactive, RGS4-Gao reg inactive and RGS7-Gao inconclusive.
For O=C(Nc1ccc2c(c1)OCO2)C1CCN(Cc2cnn(-c3ccccc3)c2-n2cccc2)CC1 the results were RGS8-Gao 56, GSH fluor inactive, Avidin fluor inactive, RGS16-Gao HTS inactive, RGS4-Gao reg inactive, RGS7-Gao 37, RGS4-Gao HTS 79, Biotin-avidin inactive, RGS8-Gao confirm inactive, RGS7-Gao confirm inactive, RGS16-Gao single inactive, RGS4-Gao single inactive and RGS19-Gao single inactive.
For COc1ccc(/C=C2\SC(=NCc3ccccc3)N(Cc3ccccc3)C2=O)cc1OC the results were RGS8-Gao inactive, GSH fluor inactive, Avidin fluor inactive, RGS16-Gao HTS inactive, RGS4-Gao reg inactive and RGS7-Gao inactive.
Screening CCOC(=O)C(NC(C)=O)(Nc1ccc(F)cc1)C(F)(F)F (stereo unspecified) returned RGS8-Gao inactive, GSH fluor inactive, Avidin fluor 260, RGS16-Gao HTS inactive, RGS4-Gao reg inactive, RGS7-Gao 205[activator], RGS4-Gao HTS 138, Biotin-avidin inactive, RGS8-Gao confirm inactive, RGS7-Gao confirm inactive, RGS16-Gao single inactive, RGS4-Gao single inactive and RGS19-Gao single inactive.
O=C(Nn1c(-c2ccccc2)nc2ccccc2c1=O)c1cccs1 was read as RGS8-Gao inactive, GSH fluor inactive, Avidin fluor inactive, RGS16-Gao HTS inactive, RGS4-Gao reg inactive and RGS7-Gao inactive.
For Cc1ccc(C(C(=O)NCC2CCCO2)N(Cc2ccccc2)C(=O)c2ccc(-c3ccccc3)[nH]2)o1 (stereo unspecified) the results were RGS8-Gao inactive, GSH fluor inactive, Avidin fluor inactive, RGS16-Gao HTS inactive, RGS4-Gao reg inactive and RGS7-Gao inactive.
Cc1ccc(N=N/C(=C\O)C(=O)c2ccc(Cl)cc2)cc1 was read as RGS8-Gao 59, GSH fluor inactive, Avidin fluor inactive, RGS16-Gao HTS inactive, RGS4-Gao reg 42, RGS7-Gao 45, Biotin-avidin inactive, RGS8-Gao confirm inactive, RGS7-Gao confirm inactive, RGS16-Gao single inactive, RGS4-Gao single inactive and RGS19-Gao single inactive.
CCCN1C(=O)c2cccc3c(N4CCCCC4)ccc(c23)C1=O was read as RGS8-Gao inactive, GSH fluor inactive, Avidin fluor inactive, RGS16-Gao HTS 18.2, RGS4-Gao reg inactive, RGS7-Gao inactive, RGS4-Gao HTS 91.5, Biotin-avidin inactive, RGS8-Gao confirm inactive, RGS7-Gao confirm inactive, RGS16-Gao single inactive, RGS4-Gao single inactive and RGS19-Gao single inactive.
For O=C1/C(=C\c2ccc(-c3ccccc3[N+](=O)[O-])o2)C(c2ccccc2)=NN1c1ccccc1 the results were RGS8-Gao 14, GSH fluor inactive, Avidin fluor inactive, RGS16-Gao HTS -1.8, RGS4-Gao reg -5.8, RGS7-Gao 7.8, Biotin-avidin inactive, RGS8-Gao confirm inactive, RGS7-Gao confirm inactive, RGS16-Gao single inactive, RGS4-Gao single inactive and RGS19-Gao single inactive.
Screening COc1ccc(NC(=S)N2CCN(C(c3ccccc3)c3ccccc3)CC2)cc1OC returned RGS8-Gao inactive, GSH fluor inactive, Avidin fluor inactive, RGS16-Gao HTS 185[activator], RGS4-Gao reg inactive, RGS7-Gao inactive, RGS4-Gao HTS 105, Biotin-avidin inactive, RGS8-Gao confirm inactive, RGS7-Gao confirm inactive, RGS16-Gao single inactive, RGS4-Gao single inactive and RGS19-Gao single inactive.
Screening O=S1(=O)CCN2N=C(C34CC5CC(CC(C5)C3)C4)SC2=N1 returned RGS8-Gao inactive, GSH fluor inactive, Avidin fluor inactive, RGS16-Gao HTS inactive, RGS4-Gao reg inactive and RGS7-Gao inactive.
O=C(Nc1cccc2ncccc12)c1cccc(F)c1 was read as RGS8-Gao inactive, GSH fluor inactive, Avidin fluor inactive, RGS16-Gao HTS inactive, RGS4-Gao reg inactive and RGS7-Gao inactive.
COc1c(Cl)cc(Cl)cc1C(=O)Nc1ccc(C(=O)O)cc1 was read as RGS8-Gao inactive, GSH fluor inactive, Avidin fluor inactive, RGS16-Gao HTS inactive, RGS4-Gao reg inactive and RGS7-Gao inactive.
CCOC(=O)/C(C(=O)Nc1ccccc1Cl)=C1/NC(C)(C)Cc2ccccc21 was read as GSH fluor inactive, Biotin-avidin inactive, RGS8-Gao confirm inactive, RGS7-Gao confirm 73, RGS16-Gao single inactive, RGS4-Gao single inactive and RGS19-Gao single inactive.

Screens as filed in PubChem BioAssay.
